DT40 TDP1 CPT = growth inhibition of DT40 Tdp1-/-;hTDP1 cells with camptothecin (screen for TDP1 inhibitors); Potency, µM (top dose mostly 46.2 µM), usual class: inhibitors; chicken DT40 Tdp1-/-;hTDP1 cells + 20 nM CPT, ATP luminescence, 48 h; actives 12% (n = 420,000); note: nearly all actives have a fitted effect of over 55% in size
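Cell growth measured by CellTiter-Glo luminescence after a minimum 48 h, 37 C compound exposure with 20 nM CPT in Tdp1-knockout DT40 cells stably expressing hTDP1, seeded 400/well; qHTS titration format.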
HepG2 tox = HepG2 cytotoxicity, counter-screen for TGF-b inhibitors. HepG2 CAGA-GFP viability, ATP luminescence, 18 h. Potency, µM (top dose mostly 46.1 µM), most hits filed as cytotoxic. actives 0.76% (n = 410,000). AID 588856
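CellTiter-Glo luminescence gave cytotoxicity after 18 hours at 37 degrees C. The cells were HepG2 CAGA-GFP in 1% FBS DMEM, stimulated with 500 pg/mL TGF-beta after compound addition. %Activity was normalised to no-cell wells (complete cell-killing) and DMSO (no toxicity), and curves were fitted and classified.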
TGFb inhibitor = TGF-b pathway inhibition. HepG2 CAGA-GFP TGF-b/SMAD3 reporter, GFP fluorescence, 18 h; TGF-beta stimulated, 500 pg/mL final. Potency, µM (top dose mostly 46.1 µM), most hits filed as inhibitors. actives 1.2% (n = 410,000). AID 588855; note: nearly all actives have a fitted effect of over 65% in size
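HEPG2 CAGA-GFP reporter cells (1000/well, DMEM with 1% FBS) received compounds, then recombinant TGF-beta at 500 pg/mL final for 18 hours at 37 degrees C. Per-cell GFP summed per well was normalised to unstimulated and stimulated DMSO controls before curve fitting.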
TDP1 inh = TDP1 (human) enzyme inhibition | actives 0.28% (n = 350,000) | Q9NUW8 | recombinant TDP1, AlphaScreen DNA substrate cleavage | Potency, µM (series often up to 130 µM), usual class: inhibitors | AID 485290; note: nearly all actives have a fitted effect of over 40% in size
Target sequence (Q9NUW8 whole entry, looked up): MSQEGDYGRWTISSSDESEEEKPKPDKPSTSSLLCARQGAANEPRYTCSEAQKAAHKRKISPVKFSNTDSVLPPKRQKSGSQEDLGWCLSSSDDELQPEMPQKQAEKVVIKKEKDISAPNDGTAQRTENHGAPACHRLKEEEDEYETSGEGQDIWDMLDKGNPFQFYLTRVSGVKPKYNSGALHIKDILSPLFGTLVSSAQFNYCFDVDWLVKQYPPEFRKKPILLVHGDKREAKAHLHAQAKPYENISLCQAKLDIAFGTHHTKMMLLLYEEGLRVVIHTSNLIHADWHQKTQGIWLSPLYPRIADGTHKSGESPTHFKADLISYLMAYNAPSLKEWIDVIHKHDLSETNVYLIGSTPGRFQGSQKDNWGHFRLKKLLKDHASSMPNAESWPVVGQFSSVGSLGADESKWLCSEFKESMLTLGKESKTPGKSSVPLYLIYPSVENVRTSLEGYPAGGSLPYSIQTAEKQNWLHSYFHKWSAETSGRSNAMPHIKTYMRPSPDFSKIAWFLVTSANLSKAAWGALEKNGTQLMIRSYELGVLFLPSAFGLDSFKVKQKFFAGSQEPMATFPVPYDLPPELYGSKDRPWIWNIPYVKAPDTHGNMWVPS
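AlphaScreen read-out: signal falls as enzyme removes the 3' tyrosine-FITC from a 5'-biotinylated DNA oligo (15 nM, 5 min, RT). Enzyme was E. coli-made recombinant Tdp1 at 1 nM, exposed to compound for 15 min beforehand; beads 10 ug/ml, 10 min.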
TDP1 cell noCPT = qHTS for Inhibitors of human tyrosyl-DNA phosphodiesterase 1 (TDP1): qHTS in cells in absence of CPT; Potency, µM (titrated, usually from 46.2 µM), most hits filed as inhibitors; AID 686978, 2013; actives 15% (n = 420,000); DT40 Tdp1-/- hTDP1 cells, no CPT, ATP luminescence, 48 h; note: nearly all actives have a fitted effect of over 55% in size
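Luminescent ATP content (CellTiter-Glo) served as the growth readout. Knockout chicken DT40 cells expressing human TDP1 were exposed to compounds without camptothecin for a minimum 48 hr at 37 °C.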
IL1B secr inh = inhibitors of inflammasome signaling (IL-1 beta secretion); THP-1 LPS/ATP IL-1B secretion, AlphaLISA, 16 h; stronger effect = lower value; activity change, % at 57.5 µM; actives 4.7% (n = 360,000); AID 743279; in the data active = activity change below about -50%; inconclusive = mostly about -30% to -49%
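THP-1 cells pretreated 1 hr with compounds (up to 57.5 uM final), then stimulated with LPS (250 ng/mL final) plus ATP (1.25 mM final); secreted IL-1B measured by AlphaLISA after 16 hr, decreased signal indicating inhibition.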
Hits are given with their value; - = inactive; ? = inconclusive; . = no result shown; [ ] = another dose, or the depositor's remark. Compounds with a hit are over-represented: about 18% of the library has one in this group of screens. Unless noted, calls come from the whole dose curve; as a rule, active = well fitted curve in the direction sought with a large enough effect; inconclusive = small, poorly fitted or top-dose-only effect, or another doubt; inactive = no such curve, though single readings can be large; an effect the other way counts as inactive or inconclusive.

SMILES | DT40 TDP1 CPT | HepG2 tox | TGFb inhibitor | TDP1 inh | TDP1 cell noCPT | IL1B secr inh
COc1cc(CNc2ccc3[nH]c(=O)[nH]c3c2)ccc1OCc1cccc(C)c1 | ? | - | ? | . | ? | -76
CC(C)NCCCCOc1cccc(Br)c1 | ? | - | - | - | 23µM | -
CCOC(=O)c1sc(Nc2nc(C)cc(OC)n2)nc1C | ? | - | - | - | 13µM | -
COc1ccc(C2=NN(C(C#N)c3ccc(OC)c(OC)c3)C(c3ccccc3)C2)cc1 (centres undefined) | ? | - | - | - | 21µM | -
N[C@H](Cc1ccccc1)C(=O)O | - | . | . | - | - | .
COCCN1CCN(C(=O)c2cnn(-c3nccc(-c4ccco4)n3)c2C2CC2)CC1 | - | . | . | . | - | .
CCO[C@@H]1OC(C(=O)N2CCN(Cc3ccccc3)CC2)=C[C@H](c2csc3ccccc23)[C@H]1CCCO | 13µM | - | ? | - | 29µM | -54
Cc1ccc2c(=O)cc(C(=O)Nc3cccc(Cl)c3C)oc2c1C | - | - | - | - | - | .
COc1ccc(-n2c(C)nc3cc(C(=O)NC4CCCCCC4)ccc32)cc1 | ? | - | - | - | ? | .
COc1ccc(-c2c(C)nn3c(N4CCN(c5cc(Cl)ccc5C)CC4)cc(C)nc23)cc1OC | - | - | ? | - | ? | .
CCCOCC(C)OCC(C)O (centres undefined) | . | . | . | - | . | .
CO[C@H]1COC(=O)[C@H](C)NC(=O)C/C=C\[C@@H](C)[C@H](OC)COC(=O)C/C=C\[C@@H]1C | . | . | . | -[21 µM] | . | .
CC(C)c1onc(C(=O)N2CCCCC2)c1[N+](=O)[O-] | - | - | - | - | ? | -65
NS(=O)(=O)c1ccc(O)c(N2C(=O)c3cccc4c(C(=O)c5ccccc5)ccc(c34)C2=O)c1 | . | . | . | - | . | .
CCOc1ccc(-n2cc(-c3ccccc3)c3c(=O)[nH]cnc32)cc1 | - | - | - | - | ? | -67
COc1cc(C(=O)c2cc3c(cc2C)OCO3)cc(OC)c1OC | 0.0231µM | - | - | . | 0.0231µM | -
Cn1c(Cc2cccs2)nnc1SCC(=O)Nc1ccc(F)cc1F | - | - | - | - | - | -
CCCCCn1c(=O)[nH]c2cc(C(=O)N3CCN(c4cccc(C(F)(F)F)c4)CC3)ccc2c1=O | 10µM | - | ? | - | 7.3µM | .
CC(C)CCNc1nc2c(c(=O)n(Cc3cccc(F)c3)c(=O)n2C)n1C | 26µM | - | - | - | ? | -
COc1ccc(CCC(=O)NCCc2csc(-c3ccc(F)cc3)n2)cc1 | ? | - | 8.91µM | - | ? | .
CCOc1ccc2nc(N3CCCC(C(=O)NCC4CCCO4)C3)sc2c1 (centres undefined) | - | - | - | . | - | -
C[C@@H]1CCCCCCCCC(=O)OCCN(C(=O)OC(C)(C)C)[C@H](C)CCCCCCCCC(=O)OCCN(C(=O)OC(C)(C)C)[C@H](C)CCCCCCCCC(=O)OCCN(C(=O)OC(C)(C)C)[C@H](C)CCCCCCCCC(=O)OCCN1C(=O)OC(C)(C)C | - | - | - | - | - | -
CC(/C=C/c1cccc([N+](=O)[O-])c1)=N\NC(=O)c1ccncc1 | ? | - | - | - | 23µM | -
COc1ccc(CN2CCN(CCCc3ccccc3)C(CCO)C2)c(OC)c1 (centres undefined) | ? | - | - | . | ? | -
COc1ccc(C2=NNC(=O)C2(C)Br)cc1 (centres undefined) | - | - | - | . | ? | -
SMILES | DT40 TDP1 CPT | HepG2 tox | TGFb inhibitor | TDP1 inh | TDP1 cell noCPT | IL1B secr inh
COc1ccc(OCc2nc3c4cc(OC)c(OC)cc4nc(=S)n3[nH]2)cc1 | 6.5µM | - | ? | - | 6.5µM | -
CC(=O)Nc1sc(N/N=C\c2ccccc2F)nc1-c1cccs1 | - | - | - | - | - | -
CCc1nc2ccc(C(=O)NCCOc3ccc(OC)cc3)cn2c1N(C)Cc1ccc(OC)cc1 | ? | - | ? | . | 21µM | -
CC(C)(C)Nc1ncnc2sc(-c3ccccc3)cc12 | 26µM | - | ? | . | 23µM | -
O=C(c1ccco1)N1CCN(c2ncnc3c2oc2ccccc23)CC1 | 21µM | - | - | - | 13µM | -
O=C(CSc1nc2ncc(Br)cc2[nH]1)Nc1ccccc1-c1ccccc1 | 16µM | - | ? | - | ? | -
CCc1nn2c(=O)cc(COC(=O)c3ccc(NC(=O)C4CCCCC4)cc3)nc2s1 | ? | - | - | - | 18µM | .
O=[N+]([O-])c1ccc(O/N=[N+](\[O-])N2CCN(c3ccccc3)CC2)c([N+](=O)[O-])c1 | . | - | 11µM | . | . | .
CCOC(=O)c1ccc(NC(=O)c2nc(SCc3ccccc3F)ncc2Cl)cc1 | ? | - | - | - | ? | .
Cc1cc(C(C)(C)C)ccc1OCCOCCN1CCCC1 | ? | - | - | - | ? | -
COc1ccc(N2CCN(C(=O)c3cccn4c(=O)c5ccc(Cl)cc5nc34)CC2)cc1 | - | - | - | - | - | .
c1ccc(N2CCN(Cc3ccnc4ccccc34)CC2)cc1 | 25.9µM | - | - | - | 20.6µM | -
Cc1ccc(NC(=S)NC2CCN(Cc3ccccc3)CC2)cc1 | ? | - | - | - | ? | -
Cn1c(C(=O)N2CCCC(C(=O)NCc3ccc4c(c3)OCO4)C2)cc2sccc21 (centres undefined) | ? | - | - | - | 23µM | -
Cc1ccc(OCCn2c(Br)nc3c2c(=O)n(C)c(=O)n3C)cc1 | 11.6µM | - | - | - | 18.4µM | -
COc1ccc(S(=O)(=O)N2CCCC2CNC(=O)C(=O)NCc2ccccc2)cc1 (centres undefined) | ? | - | - | . | ? | -
O=C(Cc1ccccn1)c1ccncc1 | - | - | - | . | - | -
COc1ccc(CN(C)Cc2nc(Cc3cccc(F)c3)no2)c2cccnc12 | 11.6µM | - | ? | - | 2.91µM | -
Cc1nnc(SCC(=O)N2CCCC(C(=O)c3ccc(Cl)cc3)C2)o1 (centres undefined) | - | - | - | - | - | -
Cc1ccc(CS(=O)(=O)c2ccc(C(=O)N3CCCCC3)cc2[N+](=O)[O-])cc1 | ? | - | - | - | ? | -
O=C(c1cc(-c2cccc(O)c2)on1)N1CCN(C(c2ccccc2)c2ccccc2)CC1 | 20.6µM | - | ? | - | 13µM | -53.2
O=C(c1csnn1)N1CCC2(CC1)CN(C(c1ccccc1)c1ccccc1)C2 | - | . | . | . | ? | .
COc1ccc(NC(=O)C2Cc3cccc(OC)c3O/C2=N\O)cc1 (centres undefined) | ? | - | - | . | ? | -
COc1ccc([C@H]2/C=C\CN(S(=O)(=O)/C=C/c3ccccc3)[C@@H](C)C(=O)N2Cc2ccc(F)cc2)cc1 | ? | - | ? | . | 21µM | -
